Experimental findings from PubChem BioAssay (EPA / NIEHS) are described below.

For experiment [1], the target named is rat Constitutive Nitric Oxide Synthase (CNOS), Nos1 (gene 24598) (UniProt P29476). Kind of experiment: NVS_ENZ_rCNOS: NovaScreen (NVS) Enzymatic Assay for rat Constitutive Nitric Oxide Synthase (CNOS) (AID 2283236). The method, boiled down: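 Single 25 uM duplicate screen, then concentration series to 50 uM for chemicals meeting threshold. Rat brain membrane-derived CNOS activity detected radiometrically by filtration and scintillation counting, 1 h after compound addition; DMSO as baseline.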

Experiment [2] relates to rat Monoamine Oxidase, MAO-A, Peripheral (MAOAP), gene 29253. The experiment in a line: NVS_ENZ_rMAOAP: NovaScreen (NVS) Enzymatic Assay for rat Monoamine Oxidase, MAO-A, Peripheral (MAOAP) (AID 2283237). The method, boiled down: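 Scintillation counting tracked MAO-A activity in a cell-free rat liver mitochondrial membrane prep, read 1.17 hours after compound addition. Single-point duplicate testing at 25 uM preceded concentration-response follow-up; activity was fitted relative to DMSO.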

For experiment [3], the system named is rat Monoamine Oxidase, MAO-A, Central (MAOAC), gene 29253. Kind of experiment: NVS_ENZ_rMAOAC: NovaScreen (NVS) Enzymatic Assay for rat Monoamine Oxidase, MAO-A, Central (MAOAC) (AID 2283243).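 Also: potency refers to inhibition seen as signal drop below DMSO baseline.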 An outline of the steps:
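Scintillation read-out of MAO-A activity in rat brain lysate, 1.5 h post-dosing. Primary single-concentration screen: 25 uM, duplicate; actives re-tested in concentration series. DMSO = negative control/baseline.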

In experiment [4] the target is sheep Cyclooxygenase-1 (Cox1), PTGS1 (gene 443551) (UniProt P05979). The experiment in a line: NVS_ENZ_oCOX1: NovaScreen (NVS) Enzymatic Assay for sheep Cyclooxygenase-1 (Cox1) (AID 2283239).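 Also: actives reduce cyclooxygenase activity so potencies are for inhibitors.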 The method, boiled down: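 Native ovine seminal vesicle protein serves as enzyme source in this biochemical assay. Colorimetric signal is recorded 0.66 h after chemical addition, and decreases versus the DMSO control define activity.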

Experiment [5] addresses rat Monoamine Oxidase, MAO-B, Peripheral (MAOBP), Maob (gene 25750) (UniProt P19643). The experiment in a line: NVS_ENZ_rMAOBP: NovaScreen (NVS) Enzymatic Assay for rat Monoamine Oxidase, MAO-B, Peripheral (MAOBP) (AID 2283242).
Experiment [6] has as its target rat Monoamine Oxidase, MAO-B, Central (MAOBC), Maob (gene 25750) (UniProt P19643). The experiment in a line: NVS_ENZ_rMAOBC: NovaScreen (NVS) Enzymatic Assay for rat Monoamine Oxidase, MAO-B, Central (MAOBC) (AID 2283238). An outline of the steps:
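Actives from a duplicate 25 uM screen went on to singleton concentration-response with a 50 uM maximum. Enzyme source was rat brain tissue MAO-B, assayed cell-free. Radiolabelled product was counted by scintillation 1.17 h post-dose, with signal loss relative to DMSO.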

Experiment [7] concerns the target Adenosine receptor A1 (Bos taurus) (UniProt P28190). Kind of experiment: NVS_GPCR_bAdoR_NonSelective: NovaScreen (NVS) G Protein-Coupled Receptor Assay for bovine Adenosine Receptor (AdoR), Non-selective Binding (AID 2283244). An outline of the steps: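 Cell-free binding with membranes from bovine striatum: radioligand displaced by test chemical, read after 1 h by filtration and scintillation. Single-point 25 uM duplicate primary, 50 uM top concentration in follow-up curves, DMSO baseline.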

In experiment [8] the target is bovine Dopamine Receptor (DR), Non-selective Binding, DRD1 (gene 281125) (UniProt Q95136). The experiment in a line: NVS_GPCR_bDR_NonSelective: NovaScreen (NVS) G Protein-Coupled Receptor Assay for bovine Dopamine Receptor (DR), Non-selective Binding (AID 2283241). The method, boiled down:
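Filter-based radioligand binding with bovine striatal membrane, incubated 1 h; DMSO as negative baseline. Initial duplicate single-point test at 25 uM preceded concentration series for actives.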

Experiment [9] in a line: NVS_GPCR_bNPY_NonSelective: NovaScreen (NVS) G Protein-Coupled Receptor Assay for bovine Neuropeptide Y (NPY) Receptor, Non-selective Binding (AID 2283245). The method, boiled down:
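Displacement of radioligand from bovine hippocampal membrane receptors, read by filtration and scintillation counting after 1 hour. Concentration-response to a top of 50 uM followed a 25 uM duplicate primary screen. Loss of signal versus DMSO.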

For experiment [10], the system named is bovine Angiotensin II Receptor Type 2 (AT2), gene 407157. Kind of experiment: NVS_GPCR_bAT2: NovaScreen (NVS) G Protein-Coupled Receptor Assay for bovine Angiotensin II Receptor Type 2 (AT2) (AID 2283240). An outline of the steps: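 Radioligand displacement on bovine cerebellar membranes, 1 hour incubation, filter-based scintillation counting; loss of signal vs DMSO. Duplicate single-point screen at 25 uM, then concentration-response to 50 uM maximum.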

“And” between values parts separate entries of the source, which are not always exact repeats. Equal values may be shown once. Records with an inconclusive call do not appear. The source holds several records for some structures; these can differ, active in one and inactive in another. The source made the active and inactive calls. The calls were made as follows: active = hit-call score of the fitted dose curve at least 0.9, where 1 is the maximum; inconclusive = response in the unintended direction; inactive = score below 0.9.

Sequence of rat Constitutive Nitric Oxide Synthase (CNOS), Nos1 (gene 24598) (P29476 whole entry, looked up): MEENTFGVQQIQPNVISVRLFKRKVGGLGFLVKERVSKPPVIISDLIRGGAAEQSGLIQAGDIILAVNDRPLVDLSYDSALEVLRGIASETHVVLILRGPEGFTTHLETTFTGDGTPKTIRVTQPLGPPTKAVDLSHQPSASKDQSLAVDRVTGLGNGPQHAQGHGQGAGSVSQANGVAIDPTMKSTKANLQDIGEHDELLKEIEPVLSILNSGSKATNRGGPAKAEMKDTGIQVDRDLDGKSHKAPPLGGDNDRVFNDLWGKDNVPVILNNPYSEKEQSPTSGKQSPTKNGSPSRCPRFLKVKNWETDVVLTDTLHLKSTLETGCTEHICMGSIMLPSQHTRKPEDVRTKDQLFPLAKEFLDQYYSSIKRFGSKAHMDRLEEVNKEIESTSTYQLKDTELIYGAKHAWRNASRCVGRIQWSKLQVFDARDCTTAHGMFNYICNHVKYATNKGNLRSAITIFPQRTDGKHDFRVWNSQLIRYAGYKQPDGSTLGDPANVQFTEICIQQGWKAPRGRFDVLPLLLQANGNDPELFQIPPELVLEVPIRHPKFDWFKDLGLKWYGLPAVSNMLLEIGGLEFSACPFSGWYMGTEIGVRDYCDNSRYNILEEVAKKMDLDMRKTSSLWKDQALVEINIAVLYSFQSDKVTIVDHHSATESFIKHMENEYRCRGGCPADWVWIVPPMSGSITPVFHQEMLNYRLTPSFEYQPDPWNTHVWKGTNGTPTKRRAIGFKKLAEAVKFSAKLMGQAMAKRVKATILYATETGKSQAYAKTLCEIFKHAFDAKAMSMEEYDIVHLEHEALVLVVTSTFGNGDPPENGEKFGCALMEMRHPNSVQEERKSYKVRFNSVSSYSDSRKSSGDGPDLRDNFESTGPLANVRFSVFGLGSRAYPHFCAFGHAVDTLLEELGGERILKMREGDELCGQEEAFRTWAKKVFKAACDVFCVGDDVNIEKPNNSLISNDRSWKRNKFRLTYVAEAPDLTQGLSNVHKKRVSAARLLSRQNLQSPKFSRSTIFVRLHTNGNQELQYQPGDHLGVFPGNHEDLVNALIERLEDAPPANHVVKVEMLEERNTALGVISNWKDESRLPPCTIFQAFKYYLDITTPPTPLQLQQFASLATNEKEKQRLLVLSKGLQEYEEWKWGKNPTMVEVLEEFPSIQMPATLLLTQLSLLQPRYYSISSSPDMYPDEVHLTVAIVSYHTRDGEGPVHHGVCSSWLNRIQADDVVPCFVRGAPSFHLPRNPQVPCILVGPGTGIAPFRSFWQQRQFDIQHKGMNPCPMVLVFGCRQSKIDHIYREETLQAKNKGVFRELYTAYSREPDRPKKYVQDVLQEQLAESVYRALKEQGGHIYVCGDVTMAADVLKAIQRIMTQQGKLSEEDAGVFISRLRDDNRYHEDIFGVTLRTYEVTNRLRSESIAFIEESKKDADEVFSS
Sequence of sheep Cyclooxygenase-1 (Cox1), PTGS1 (gene 443551) (P05979 whole entry, looked up): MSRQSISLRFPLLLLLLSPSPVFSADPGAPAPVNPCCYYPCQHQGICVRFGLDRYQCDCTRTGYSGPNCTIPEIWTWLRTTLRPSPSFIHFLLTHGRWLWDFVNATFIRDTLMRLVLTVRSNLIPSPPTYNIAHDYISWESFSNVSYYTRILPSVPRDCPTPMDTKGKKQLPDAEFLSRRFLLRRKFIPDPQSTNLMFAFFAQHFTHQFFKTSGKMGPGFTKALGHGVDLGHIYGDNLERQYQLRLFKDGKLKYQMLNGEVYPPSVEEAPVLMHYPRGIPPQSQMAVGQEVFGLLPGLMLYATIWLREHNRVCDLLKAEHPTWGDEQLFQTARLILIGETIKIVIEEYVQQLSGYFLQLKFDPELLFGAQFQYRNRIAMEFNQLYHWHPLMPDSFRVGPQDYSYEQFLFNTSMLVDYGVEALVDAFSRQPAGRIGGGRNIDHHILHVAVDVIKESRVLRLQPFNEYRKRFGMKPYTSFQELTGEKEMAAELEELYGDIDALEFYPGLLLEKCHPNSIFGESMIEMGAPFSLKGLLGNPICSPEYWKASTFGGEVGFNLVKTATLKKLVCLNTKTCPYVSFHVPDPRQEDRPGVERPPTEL
Sequence of rat Monoamine Oxidase, MAO-B, Peripheral (MAOBP), Maob (gene 25750) (P19643 whole entry, looked up): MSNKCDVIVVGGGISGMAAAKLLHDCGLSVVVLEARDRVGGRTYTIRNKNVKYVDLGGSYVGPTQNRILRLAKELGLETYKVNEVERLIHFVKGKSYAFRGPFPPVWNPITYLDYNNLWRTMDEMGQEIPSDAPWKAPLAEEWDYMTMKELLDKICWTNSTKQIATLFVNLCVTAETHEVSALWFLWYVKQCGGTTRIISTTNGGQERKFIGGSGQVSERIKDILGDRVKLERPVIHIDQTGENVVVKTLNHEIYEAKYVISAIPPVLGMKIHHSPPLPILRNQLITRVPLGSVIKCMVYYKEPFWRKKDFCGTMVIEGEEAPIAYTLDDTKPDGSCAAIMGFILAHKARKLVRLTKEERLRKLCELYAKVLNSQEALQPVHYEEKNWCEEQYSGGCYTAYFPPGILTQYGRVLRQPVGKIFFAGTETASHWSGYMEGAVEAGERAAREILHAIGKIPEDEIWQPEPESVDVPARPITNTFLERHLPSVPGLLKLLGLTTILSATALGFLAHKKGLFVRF
Sequence of rat Monoamine Oxidase, MAO-B, Central (MAOBC), Maob (gene 25750) (P19643 whole entry, looked up): as above
Sequence of bovine Dopamine Receptor (DR), Non-selective Binding, DRD1 (gene 281125) (Q95136 whole entry, looked up): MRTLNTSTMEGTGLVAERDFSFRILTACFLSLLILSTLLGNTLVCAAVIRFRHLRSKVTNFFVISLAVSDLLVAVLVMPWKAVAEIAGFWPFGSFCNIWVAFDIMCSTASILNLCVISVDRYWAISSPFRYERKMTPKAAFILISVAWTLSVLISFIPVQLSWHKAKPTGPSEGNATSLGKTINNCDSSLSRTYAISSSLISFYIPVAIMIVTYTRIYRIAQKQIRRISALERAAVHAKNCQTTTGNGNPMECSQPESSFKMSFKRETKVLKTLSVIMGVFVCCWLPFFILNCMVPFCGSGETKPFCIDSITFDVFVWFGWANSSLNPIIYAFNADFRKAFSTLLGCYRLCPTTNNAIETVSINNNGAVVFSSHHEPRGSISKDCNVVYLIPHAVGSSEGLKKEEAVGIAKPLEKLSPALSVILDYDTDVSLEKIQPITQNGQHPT
Sequence of Adenosine receptor A1 (Bos taurus) (P28190 whole entry, looked up): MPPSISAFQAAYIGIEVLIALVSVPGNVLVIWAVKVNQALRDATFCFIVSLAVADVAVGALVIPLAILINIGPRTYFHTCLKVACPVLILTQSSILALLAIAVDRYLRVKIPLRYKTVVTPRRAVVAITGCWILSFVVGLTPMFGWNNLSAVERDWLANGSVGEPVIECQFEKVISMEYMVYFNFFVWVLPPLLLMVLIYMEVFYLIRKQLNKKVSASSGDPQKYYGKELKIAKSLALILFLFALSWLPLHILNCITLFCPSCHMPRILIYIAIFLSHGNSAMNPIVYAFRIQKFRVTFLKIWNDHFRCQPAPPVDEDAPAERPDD

Regarding `CCCN(CCC)c1c([N+](=O)[O-])cc(S(N)(=O)=O)cc1[N+](=O)[O-]`, the outcome in experiment [1] was inactive.
The term AC50 denotes the concentration giving half of the maximal activity seen. Consider `CC1=C(C(=O)Nc2ccccc2)SCCO1`, for which the molecule was called inactive in [2]. Besides, the AC50 in experiment [3] is 17.5 µM (active).
On to `CN(C)C(=S)SSC(=S)N(C)C`, for which the outcome in experiment [2], in [4] and in experiment [5] was inactive.
`C=CCC1=C(C)C(OC(=O)C2C(C=C(C)C)C2(C)C)CC1=O` (centres undefined): the outcome in experiment [2] was inactive.
On to `O=C(Nc1ccccc1)Nc1ccnc(Cl)c1`, for which the molecule was classed as inactive in [6]. Moreover, the AC50 in experiment [3] was 25 µM (active).
Turning to `COC(=O)c1ccccc1C(=O)OC`, the result in experiment [3] was inactive.
Regarding `CCOP(=S)(OCC)SCn1c(=O)oc2cc(Cl)ccc21`, the molecule was called inactive in experiment [1].
For the molecule `COc1ccc(C(c2ccc(OC)cc2)C(Cl)(Cl)Cl)cc1`, the AC50 in experiment [6] was 25 µM (active).
For the molecule `CC1COC(Cn2cncn2)(c2ccc(Oc3ccc(Cl)cc3)cc2Cl)O1` (centres undefined), the AC50 is 1.3 µM (active) in [2] and 1.8 µM (active) in [3].
For `CNC(=S)S`, in experiment [5], the outcome was inactive.
Take `CON(C)C(=O)Nc1ccc(Cl)c(Cl)c1`: the AC50 was 16.1 µM (active) [middle of 4 runs] in experiment [6] and 20.5 µM (active) [middle of 4 runs] in [3]. For the same molecule, in experiment [4], the molecule was called inactive.
Consider `CO/C=C(/C(=O)OC)c1ccccc1Oc1cc(Oc2ccccc2C#N)ncn1`, for which the molecule was called inactive in [4]. Moreover, the AC50 in [7] is 19.1 µM (active) and 7.23 µM (active).
Take `CCOC(=O)CC(SP(=S)(OC)OC)C(=O)OCC` (centres undefined): the molecule was classed as inactive in experiment [6]. Further, the AC50 in [7] was 9.48 µM (active).
Take `Oc1ccccc1-c1ccccc1`: the AC50 is 8.97 µM (active) in experiment [4] and 25 µM (active) in [3].
For the molecule `CCCCOC(=O)c1ccccc1C(=O)OCCCC`, the molecule was called inactive in experiment [1], in experiment [4] and in experiment [8].
On to `CCNc1nc(Cl)nc(NC(C)C)n1`, for which the AC50 was 25 µM (active) and 8.22 µM (active) in experiment [3]; 8.64 µM (active) in experiment [7]. Further, the molecule was called inactive in [3].
`CCCCC(CC)COC(=O)c1ccccc1C(=O)OCC(CC)CCCC` (centres undefined): the call in experiment [1] was inactive.
In the case of `COC(=O)C=C(C)OP(=O)(OC)OC`, the outcome in experiment [5] was inactive.
`COc1nc(C)nc(NC(=O)NS(=O)(=O)c2ccccc2Cl)n1`: in experiment [3], the AC50 is 37.7 µM (active) and the call was inactive.
Regarding `C#CCOS(=O)OC1CCCCC1Oc1ccc(C(C)(C)C)cc1` (centres undefined), the AC50 in [6] is 13.3 µM (active).
With `C=CCC1=C(C)[C@@H](OC(=O)[C@@H]2[C@@H](C=C(C)C)C2(C)C)CC1=O`, the result in experiment [4] was inactive.
Turning to `Fc1ccc(Oc2ccnc3cc(Cl)cc(Cl)c23)cc1`, the molecule was classed as inactive in experiment [3].
Regarding `C=CC1(C)OC(=O)N(c2cc(Cl)cc(Cl)c2)C1=O` (centres undefined), the molecule was classed as inactive in [6] and in experiment [4].
Take `COc1nc(NC(C)C)nc(NC(C)C)n1`: the AC50 in experiment [6] is 1.29 µM (active); in experiment [7], 25 µM (active).
In the case of `CC(C)(C)c1ccc(CSc2cnn(C(C)(C)C)c(=O)c2Cl)cc1`, the molecule was called inactive in experiment [6] and in [4].
Regarding `CCCCNC(=O)OCC#CI`, the AC50 in experiment [2] is 36.8 µM (active) and 25 µM (active); in experiment [5] it was 42.4 µM (active); in experiment [7], 11.9 µM (active); in experiment [9], 4.96 µM (active). Besides, the result in experiment [6], in experiment [8], in experiment [7] and in [9] was inactive.
On to `Cc1ccc(-c2c(Cl)nc(C#N)n2S(=O)(=O)N(C)C)cc1`, for which the results for the AC50 in [2] and in [3] were 3.36 µM (active) and 4.79 µM (active), respectively. For the same molecule, the molecule was called inactive in experiment [10].
